Consider 92 compounds from PubChem BioAssay AID2806 (Sanford-Burnham Center for Chemical Genomics, 2010).

The campaign covered roughly 330,000 compounds. About 660 (0.2%) were called active.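 Rule for the calls: active = inhibition of at least 40% at 10 µM in the primary screen; inactive = the rest.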 The list comes from a sample in which actives are over-represented; it also holds similar structures and randomly drawn compounds.

The test has as its system intestinal alkaline phosphatase [Mus musculus]. Description: inhibitors of mouse IAP, primary screen, biochemical, luminescence, uHTS (AID 2806).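 Note: plate controls were DMSO with enzyme for no effect and no enzyme wells for full effect.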 To be noted: purified mouse IAP, CDP-Star luminescence, 30 min; at 10 µM; hits give high values.
As a reminder, the inhibition is the change of the read-out against control, counted positive when it falls. Turning to `Cc1cc(C)c(S(=O)(=O)NCCCN2CCOCC2)cc1Br`, the inhibition is 6.6% (inactive). `Cc1ccc(-c2nnn(CC(=O)N(CCO)C(C(=O)NC(C)(C)C)c3ccncc3)n2)cc1` (configuration not stated): the inhibition was -1.3% (inactive). Take `OCC(O)CN(c1ccccc1)c1ccccc1` (configuration not stated): the inhibition was 0.3% (inactive). In the case of `O=C(NCc1cc(C(F)(F)F)cc(C(F)(F)F)c1)C1CC(c2cccc(F)c2)=NO1` (configuration not stated), the inhibition was -2.8% (inactive). With `CSCCC(NC(=O)c1cc([N+](=O)[O-])cc([N+](=O)[O-])c1)c1nc2ccccc2[nH]1` (configuration not stated), the inhibition was -2% (inactive). For `COc1ccc(N(Cc2ccc(N(C)C)cc2)C(=O)c2ccc(S(C)(=O)=O)cc2)cc1` the value was 3.6% (inactive); for `c1ccc(CSc2nnc(-c3ccco3)c(-c3ccco3)n2)cc1`, 49% (active). As for `Clc1cccc(Cl)c1OCCOCCNCc1ccccc1`, the inhibition was -0.1% (inactive).

`Cc1nnc(SCC(=O)Nc2ncc3c(n2)CC(C)(C)CC3=O)s1`: the inhibition is 8.5% (inactive). The same measure for `COC(=O)c1ccc(S(=O)(=O)c2ccc(C(=O)OC)s2)s1`: 7.9% (inactive); for `CCc1ccc(N(CC)c2ncnc3nc[nH]c23)cc1`: 7.5% (inactive). With `CCn1c(CSc2nncn2-c2ccc(OC)cc2)nc2cc(S(=O)(=O)N(C)C)ccc21`, the inhibition is 6.6% (inactive). For `Cc1ccc(Cc2cnc(N)s2)o1` the value was 50.5% (active). `CCCCS(=O)c1snnc1C` (configuration not stated): the inhibition was -4.4% (inactive). On to `CCN(CC)S(=O)(=O)c1cc(C(=O)Nc2ccccn2)ccc1C`, for which the inhibition is 0.4% (inactive). Regarding `C=CCn1c(SCc2nnc(-c3ccccc3)o2)nnc1C(O)c1ccccc1` (configuration not stated), the inhibition is -0.4% (inactive). `O=C1N[C@H](Cc2ccccc2)C(=O)N[C@H]1Cc1cn(S(=O)(=O)c2ccccc2)c2ccccc12`: the inhibition is -8% (inactive). With `S=C(NCc1ccco1)NCc1ccccc1Cl`, the inhibition is -1% (inactive). `O=C(CNS(=O)(=O)c1ccc2c(c1)OCCCO2)N1CCN(c2ccc(F)cc2)CC1`: the inhibition was -6.2% (inactive). For `CC(=O)c1c(C)[nH]c(C(=O)NCc2ccc(C)cc2)c1C`, the inhibition was -23.4% (inactive). `CCN(c1ccccc1)S(=O)(=O)c1cc2c(cc1C)n(C)c(=O)c(=O)n2C`: the inhibition was -8% (inactive). For `Nc1ccc2nc3c(=O)[nH]c(=S)[nH]c3nc2c1` the value was 70.9% (active). Take `NC(=O)NC(=O)CSc1nc2cc([N+](=O)[O-])ccc2n1-c1cccc(C(F)(F)F)c1`: the inhibition is 14.7% (inactive).

With `O=C(CCC(=O)OCc1cccc(C(=O)Oc2ccccc2)c1)Nc1cccc2ccccc12`, the inhibition was 3.6% (inactive). Turning to `CC(C)S(=O)(=O)c1csc(NC(=O)Nc2ccc(Cl)cc2)c1Cl`, the inhibition was -190% (inactive). Take `Clc1ccccc1CSc1nnc(-c2ccco2)c(-c2ccco2)n1`: the inhibition is 60.4% (active). `CCC(=O)c1ccc(OCC(=O)OCC(=O)N2CCc3ccccc3C2)cc1`: the inhibition was 2.5% (inactive).

On to `CCN(c1ccccc1)S(=O)(=O)c1ccc(N)cc1`, for which the inhibition was -11.2% (inactive). For `COc1cccc(N(C(=O)CNC(=O)c2ccco2)C(C(=O)NC2CCCCC2)c2cccnc2)c1` (configuration not stated) the value was -11.8% (inactive); for `O=C(Nc1nc(-c2ccco2)c(-c2ccco2)s1)c1ccco1`, 64.2% (active).

Take `Cn1cnc([N+](=O)[O-])c1Sc1n[nH]c(N)n1`: the inhibition is 7.9% (inactive). Take `O=C(Nc1cccc2ccccc12)c1onc2c1CCCC2`: the inhibition was 3% (inactive). Consider `N#CC(C(N)=O)=C1CCC2(CC1)OCCCCO2`, for which the inhibition was -8.3% (inactive). For `CCC(=O)Nc1c(S(=O)(=O)c2ccccc2)c2nc3ccccc3nc2n1Cc1ccccc1`, the inhibition is 2.7% (inactive). Take `Cc1ccc(N=C2NC(=O)/C(=C/C=C/c3ccco3)S2)cc1C`: the inhibition is 56% (active).

For `CN(C)c1ccc(N/C=C/C(=O)C(F)(F)F)cc1`, the inhibition is 7.4% (inactive). The same measure for `Cn1c2c(c(=O)n(C)c1=O)C1c3ccccc3OCC1C(C)(C)O2` (configuration not stated): 8.7% (inactive); for `CCN(C[C@H]1N[C@@](CC)(C(=O)OC)[C@H]2C(=O)N(C)C(=O)[C@@H]12)C(=O)Nc1ccc(F)cc1`: 2.6% (inactive). `O=C1C=C(c2cc(C(F)(F)F)cc(C(F)(F)F)c2)C[C@@H](c2ccc3c(c2)OCO3)C1`: the inhibition is 13.5% (inactive). Consider `O=C(CS(=O)(=O)c1ccccc1)Nc1ccc(S(=O)(=O)Nc2ccccn2)cc1`, for which the inhibition is 6.7% (inactive). On to `CC(C)OC(=O)c1cc(NC(=O)C2C3CCC(O3)C2C(=O)O)cc(C(=O)OC(C)C)c1` (configuration not stated), for which the inhibition was 7.3% (inactive).

In the case of `O=C(CCSCCc1ccccn1)Nc1nccs1`, the inhibition is -7% (inactive).

Take `CN(C)N(C)C(=O)C(O)(c1ccccc1)c1ccccc1`: the inhibition is 2.1% (inactive). As for `Cc1nc(C(=O)N2CCCC(C(=O)c3ccc(Cl)cc3)C2)cs1` (configuration not stated), the inhibition was 0.3% (inactive). Take `CCN(CC)C(=O)CS(=O)CC(=O)Nc1cc(OCCOC)c(Cl)cc1Cl` (configuration not stated): the inhibition is -1.1% (inactive). The same measure for `O=C(Nc1ncc2c(n1)CC(c1ccco1)CC2=O)c1ccc(Cl)cc1` (configuration not stated): 0.8% (inactive); for `CCc1nc2nc(C)c(NS(=O)(=O)c3ccc4c(c3)CCCC4)c(=O)n2[nH]1`: 8.4% (inactive); for `O=C(CN1CCN(C(=O)C2CCCO2)CC1)Nc1c(Cl)cccc1Cl` (configuration not stated): 3.1% (inactive). With `O=c1c(F)cn(C2CCCO2)c(=O)n1Cc1ccccc1Cl` (configuration not stated), the inhibition was -1.3% (inactive). Take `COc1cccc(C(=O)OCc2cc(=O)oc3c(C)c(C)ccc23)c1OC`: the inhibition is 8.2% (inactive). As to `CNS(=O)(=O)c1ccc(C(=O)NCC(=O)NCCc2ccc3c(c2)OCCO3)cc1`, the inhibition was -6.6% (inactive).

On to `COc1ccc(NC(=O)CSc2nnc(C3CC3)n2C)cc1S(=O)(=O)N1CCCCC1`, for which the inhibition was -4.3% (inactive). The same measure for `Cc1ccc(C)c(NC(=O)CSc2nc3c(oc4ccccc43)c(=O)n2-c2ccccc2)c1`: 2.2% (inactive).

For `C=CCC(NC(=O)Cc1ccccc1)C(=O)NCCC` (configuration not stated), the inhibition is -3.3% (inactive). For `CC(/C=C/C1(O)C(C)CC(=O)CC1(C)C)OC1OC(CO)C(O)C(O)C1O` (configuration not stated) the value was 41.9% (active); for `CCCCNc1ccc(C(=O)Nc2cccc(C)n2)cc1[N+](=O)[O-]`, 15.5% (inactive); for `COCC1CCN(C(=O)C2CCC(=O)N(CC3CCCCC3)C2)CC1` (configuration not stated), 4.4% (inactive). Take `CC(=O)c1sc(N/N=C\c2ccc(C)cc2)nc1C`: the inhibition is 10.3% (inactive). Take `Oc1cc(O)c2c(c1)OC(c1ccc(O)c(O)c1)C(O)C2` (configuration not stated): the inhibition is 75.1% (active).

For the compound `CN(c1ccccc1)S(=O)(=O)c1ccc2[nH]c(=O)[nH]c2c1`, the inhibition was 6.6% (inactive). For the compound `O=C(CCCN1C(=O)/C(=C\c2ccco2)SC1=S)Nc1cccc2ccccc12`, the inhibition was 47.9% (active).

For `CCc1nnc(SCc2cccc(F)c2)nc1CC`, the inhibition was 4.4% (inactive).

As to `Cc1n[nH]c(=O)c2c(NC(=O)CSc3ccccc3F)oc(C)c12`, the inhibition is -5.6% (inactive). `O=C1/C(=C\c2ccccc2Cl)SC(=S)N1CCC(=O)N1CCCc2ccccc21`: the inhibition was 23.1% (inactive).

As to `CC1CCCCN1S(=O)(=O)CCNC(=O)c1ccccc1` (configuration not stated), the inhibition was 8.6% (inactive). For the compound `CCN(CC)P(=O)(C(NC(=O)OC)C(F)(F)C(F)(F)C(F)(F)C(F)F)N(CC)CC` (configuration not stated), the inhibition is 1.2% (inactive). On to `CN1CCCc2cc(C#N)c(=O)[nH]c21`, for which the inhibition is 5.2% (inactive). The same measure for `CCOC(=O)c1cc(-c2ccccc2C)n(Cc2cc(C)no2)n1`: -6.2% (inactive); for `COc1cc(/C=N\Nc2nc(-c3cccs3)c(NC(C)=O)s2)ccc1O`: 41% (active); for `CCc1sc(C(=O)N2CCN(CC(=O)Nc3cccc(F)c3)CC2)cc1C`: 6.1% (inactive). In the case of `C=CCSc1nc(N)cc(=O)[nH]1`, the inhibition was 4.4% (inactive).

For the compound `Cc1cc(NC(=O)/C=C/C(=O)N(CC(=O)NC2CCCC2)c2ccc(F)cc2)no1`, the inhibition was 5.2% (inactive).

`CC[C@]1(O)C[C@@H]2CN(CCc3c([nH]c4ccccc34)[C@@](C(=O)OC)(c3cc4c(cc3OC)N(C)[C@H]3[C@@](O)(C(=O)OC)[C@H](OC(C)=O)[C@]5(CC)C=CCN6CC[C@]43[C@@H]65)C2)C1`: the inhibition was -16.7% (inactive). The same measure for `Cc1ccc(N2C(=O)c3ccccc3C2(O)c2ncc[nH]2)cc1` (configuration not stated): -9% (inactive). As to `C=CCN1CC(C)/C(=N\O)CC1C` (configuration not stated), the inhibition was 0.1% (inactive). In the case of `CCOC(=O)C(NS(=O)(=O)c1ccc(C)cc1)(C(F)(F)F)P(=O)(OCC(C)C)OCC(C)C` (configuration not stated), the inhibition was 2.8% (inactive). For `O=C(/C=C/Nc1ccc(S(=O)(=O)Nc2cnc3ccccc3n2)cc1)c1cccnc1` the value was 10% (inactive); for `O=C1CCCN1C(=O)COc1ccc([N+](=O)[O-])cc1`, 2.6% (inactive); for `CCOC(=O)c1c(C)[nH]c(C)c1C(=O)CSc1nc(N)cc(N)n1`, 2% (inactive). In the case of `O=S(=O)(NCc1ccc2c(c1)OCO2)c1cccc2nsnc12`, the inhibition is -5.4% (inactive). Regarding `COc1cc(C2CC(=O)c3cnc(NC(C)=O)nc3C2)cc(OC)c1OC` (configuration not stated), the inhibition is 6.1% (inactive). As to `O=[N+]([O-])/C(N=Nc1ccccc1)=N\Nc1ccccc1`, the inhibition was -0.1% (inactive). Regarding `CC(=O)Nc1ccc(NC(=O)C(NS(=O)(=O)c2ccc3c(c2)OCCO3)C(C)C)cc1` (configuration not stated), the inhibition was 3.4% (inactive). As to `Cc1ccccc1NC(=O)C1CCCN(C(=O)NCc2ccccc2)C1` (configuration not stated), the inhibition is -10.1% (inactive). Regarding `COc1ccccc1CCNC(=O)c1c(C)nn(CC(C)C)c1Cl`, the inhibition is 6.5% (inactive).

For `CC(C)Oc1ccc(CCc2nnc(SCC(=O)O)n2-c2ccccc2)cc1`, the inhibition is 3.2% (inactive). As for `CC(C)(C)NC(=O)NC(=O)COC(=O)Cn1c(C(F)(F)F)nc2ccccc21`, the inhibition was 3.3% (inactive). For `O=c1ccc2c(-c3ccccc3S(=O)(=O)O)c3ccc(O)c(O)c3oc-2c1O`, the inhibition is 64.9% (active). As to `COc1ccc(CNC(=O)C2CC(c3ccc(C(F)(F)F)cc3)=NO2)cc1` (configuration not stated), the inhibition was 41.4% (active).

Turning to `CC(=O)Nc1ccc(S(=O)(=O)Nc2cc(C)cn(Cc3ccc(C)cc3)c2=O)cc1`, the inhibition was 4.9% (inactive). `CN(/C(=N/S(=O)(=O)c1cccs1)c1ccccc1)c1ccc(O)cc1`: the inhibition is -15.8% (inactive). Consider `Fc1ccccc1/C=C1\CCCC2=C1Nc1ncnn1C2c1ccccc1F` (configuration not stated), for which the inhibition was 0% (inactive).
